# Assay results taken from the supplement of paper PMC10338343.
# ± gives the standard deviation.
# Tested on: MILI (PIWIL2) piRISC loaded with L1MC piRNA (26 nt)
# Test: pre-steady-state target cleavage rate (min^-1); guide: L1MC piRNA 5'p-UAACUAAAUACUAUGCAAGCUGUAGG; higher = faster piRNA-guided slicing of the target
# Settings: auxiliary factor: none (no GTSF1)
# How it was run: (§1)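 Cleave-'n-Seq used a transcribed, DNA-blocked target RNA library at 0.1 nM and active affinity-purified piRISC with one synthetic guide at 1 nM, with or without 500 nM GTSF1 partner protein, in HEPES–potassium acetate buffer at 33 °C for 0–8 or 0–960 min. Uncleaved targets were sequenced and normalised to depth and to weakly complementary targets, and three trials were pooled with k3 capped at 0.0001 min^-1. The pre-steady-state cleavage rate was estimated by a burst-and-steady-state fit.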
row,Sequence,pre-steady-state target cleavage rate
1,UCCUCCUACAGCAUGCAUAGUUUUUAGUUA,0.00447 ± 0.002
2,UCCUGCUGACAGCUUGCAUAGUAUUUAGUUA,0.00993 ± 0.0029
3,UCCUGGUACAGCUUGUAUAGUAUUUAGUUA,0.0121 ± 0.0031
4,UCCUCCUACAGCUUGCAUAGUCUUUAGUUA,0.00522 ± 0.0021
5,UCCUGGAUGAGCUUAGCAUAGUAUUUAGUUA,0.0041 ± 0.0027
6,UCCUCGUACUGCUUGCAUAGUAUUUAGUUA,0.00745 ± 0.0024
7,UCCUGGUACAGCUAGGAUAGUAUUUAGUUA,0.00723 ± 0.0022
8,UCCUGGAUCAGUUUGCAUAGUAUUUAGUUA,0.0104 ± 0.0027
9,UCCUCCUACAGCUUGCAAAGUAUAUAGUUA,0.00276 ± 0.0025
10,UCCUGCUACAGCUUAGCAUAGUAUUUAGUUA,0.0072 ± 0.0026
11,UCCUGGUACAGCUUGCUUAGUAUAUAGUUA,0.00855 ± 0.0026
12,UCCUGGUACAGCUUGCAUAGUAUUUAGUGA,0.00389 ± 0.0025
13,UCCUGCUACAGCUUGCAUAGUAUAUUAGUUA,0.00735 ± 0.0029
14,UCCUCCUACACCUUGCAAAGUAUUUAGUUA,0.00739 ± 0.0022
15,UCCUGGAUCAGCUAGCAUACUAUUUAGUUA,0.00444 ± 0.0019
16,UCCUGGUACAGCAUGCAUAGUAUUUAGUUA,0.0158 ± 0.004
17,UCCUGGAUGAGACUUGCAUAGUAUUUAGUUA,0.00953 ± 0.0028
18,UCCUGGUUCAGCUUGCAUUGUAUUUAGUUA,0.0105 ± 0.0029
19,UCCUGGUACAGCUUGACAUAGUAUUUAGUUA,0.00764 ± 0.0035
20,UCCUGGAUGAGUUGCAUAGUAUUUAGUUA,0.00501 ± 0.0019

row,Sequence,pre-steady-state target cleavage rate
1,UCCUCCUAGAGCUUGCAUAGUAAUUAGUUA,0.00317 ± 0.0031
2,UCCUGCUACAGCUAGCAUAGUAAUUAGUUA,0.0047 ± 0.003
3,UCCUGGAUCUGCUAGCAUAGUAUUUAGUUA,0.00596 ± 0.0019
4,UCCUGGUACUGCUUGCAAAGUAUUUAGUUA,0.00779 ± 0.0021
5,UCCUCCUACAGCUUGCAUUGUAUUUAGUAA,0.00398 ± 0.002
6,UCCUCCUACAGCUUGCAUAGUAUUCUAGUUA,0.00537 ± 0.0026
7,UCCUGGAUGAGCAUGCAAAGUAUUUAGUUA,0.00571 ± 0.002
8,UCCUGGAACUGGUUGCAUAGUAUUUAGUUA,0.0046 ± 0.0029
9,UCCUGGAUGAGCUUGCAUAGUUUUUAGUUA,0.00471 ± 0.0024
10,UCCUGGAACAGCUAGCUUAGUAUUUAGUUA,0.0065 ± 0.0023
11,UCCUGGAUCAGCUUGCGUAGUAUUUAGUUA,0.0107 ± 0.0029
12,UCCUCCUACAGCUUGCAUAGAUAUUUAGUUA,0.00345 ± 0.0022
13,UCCUGGAUGAGCUUGGAUAGUAAUUAGUUA,0.00311 ± 0.0026
14,UCCUGGAACAGUUGCAUAGUAUUUAGUUA,0.00668 ± 0.0022
15,UCCUGCUCAGCUUGCAUAGUAUUUAGUUA,0.00716 ± 0.0018
16,UCCUGGUACUGCUAGCAUAGUAUUUAGUUA,0.0113 ± 0.003
17,UCCUGGAUGUCCUUGCAUAGUAUUUAGUUC [g2:g19:cont:t1C],0.00931 ± 0.0026
18,UCCUGGAUCAGCUGGCAUAGUAUUUAGUUA,0.00736 ± 0.0024
19,UCCUGGAACAGCUUGCGUAGUAUUUAGUUA,0.00716 ± 0.0018
20,UCCUGGAACAGCUUGCAUUGUAUUUAGUUA,0.00894 ± 0.0026

# Tested on: EfPiwi piRISC loaded with L1MC piRNA (26 nt)
# Test: pre-steady-state target cleavage rate (min^-1); auxiliary factor: 500 nM Ephydatia muelleri Gtsf1; guide: L1MC piRNA 5'p-UAACUAAAUACUAUGCAAGCUGUAGG; MIWI and MILI are mouse PIWI proteins and EfPiwi is from a freshwater sponge; tags in brackets are library labels; higher = faster piRNA-guided slicing of the target
# Settings: not given
# How it was run: as §1
row,Sequence,pre-steady-state target cleavage rate
1,UCCUCCUACAGCAUGCAUAGUUUUUAGUUA,0.00379 ± 0.0028
2,UCCUGCUGACAGCUUGCAUAGUAUUUAGUUA,0.0486 ± 0.013
3,UCCUGGUACAGCUUGUAUAGUAUUUAGUUA,0.0177 ± 0.0048
4,UCCUCCUACAGCUUGCAUAGUCUUUAGUUA,0.0068 ± 0.0025
5,UCCUGGAUGAGCUUAGCAUAGUAUUUAGUUA,0.0344 ± 0.0086
6,UCCUCGUACUGCUUGCAUAGUAUUUAGUUA,0.0721 ± 0.018
7,UCCUGGUACAGCUAGGAUAGUAUUUAGUUA,0.00331 ± 0.0017
8,UCCUGGAUCAGUUUGCAUAGUAUUUAGUUA,0.128 ± 0.021
9,UCCUCCUACAGCUUGCAAAGUAUAUAGUUA,0.008 ± 0.0043
10,UCCUGCUACAGCUUAGCAUAGUAUUUAGUUA,0.0477 ± 0.015
11,UCCUGGUACAGCUUGCUUAGUAUAUAGUUA,0.0737 ± 0.025
12,UCCUGGUACAGCUUGCAUAGUAUUUAGUGA,0.00447 ± 0.0018
13,UCCUGCUACAGCUUGCAUAGUAUAUUAGUUA,0.0185 ± 0.0079
14,UCCUCCUACACCUUGCAAAGUAUUUAGUUA,0.0172 ± 0.007
15,UCCUGGAUCAGCUAGCAUACUAUUUAGUUA,0.00342 ± 0.0018
16,UCCUGGUACAGCAUGCAUAGUAUUUAGUUA,0.0111 ± 0.0041
17,UCCUGGAUGAGACUUGCAUAGUAUUUAGUUA,0.00434 ± 0.003
18,UCCUGGUUCAGCUUGCAUUGUAUUUAGUUA,0.0223 ± 0.007
19,UCCUGGUACAGCUUGACAUAGUAUUUAGUUA,0.0102 ± 0.003
20,UCCUGGAUGAGUUGCAUAGUAUUUAGUUA,0.00429 ± 0.002

row,Sequence,pre-steady-state target cleavage rate
1,UCCUCCUAGAGCUUGCAUAGUAAUUAGUUA,0.011 ± 0.0039
2,UCCUGCUACAGCUAGCAUAGUAAUUAGUUA,0.00598 ± 0.0018
3,UCCUGGAUCUGCUAGCAUAGUAUUUAGUUA,0.0121 ± 0.0038
4,UCCUGGUACUGCUUGCAAAGUAUUUAGUUA,0.0752 ± 0.027
5,UCCUCCUACAGCUUGCAUUGUAUUUAGUAA,0.00648 ± 0.0029
6,UCCUCCUACAGCUUGCAUAGUAUUCUAGUUA,0.00344 ± 0.0019
7,UCCUGGAUGAGCAUGCAAAGUAUUUAGUUA,0.00414 ± 0.0036
8,UCCUGGAACUGGUUGCAUAGUAUUUAGUUA,0.02 ± 0.0073
9,UCCUGGAUGAGCUUGCAUAGUUUUUAGUUA,0.00485 ± 0.002
10,UCCUGGAACAGCUAGCUUAGUAUUUAGUUA,0.00846 ± 0.0037
11,UCCUGGAUCAGCUUGCGUAGUAUUUAGUUA,0.0111 ± 0.0032
12,UCCUCCUACAGCUUGCAUAGAUAUUUAGUUA,0.00501 ± 0.0032
13,UCCUGGAUGAGCUUGGAUAGUAAUUAGUUA,0.00302 ± 0.0021
14,UCCUGGAACAGUUGCAUAGUAUUUAGUUA,0.0543 ± 0.013
15,UCCUGCUCAGCUUGCAUAGUAUUUAGUUA,0.065 ± 0.015
16,UCCUGGUACUGCUAGCAUAGUAUUUAGUUA,0.00467 ± 0.0022
17,UCCUGGAUGUCCUUGCAUAGUAUUUAGUUC [g2:g19:cont:t1C],0.00867 ± 0.0028
18,UCCUGGAUCAGCUGGCAUAGUAUUUAGUUA,0.0104 ± 0.0026
19,UCCUGGAACAGCUUGCGUAGUAUUUAGUUA,0.00807 ± 0.0034
20,UCCUGGAACAGCUUGCAUUGUAUUUAGUUA,0.00926 ± 0.0026
